Common to all, as to assay: NCI-60 one-dose screen, 48 h (100 = growth as untreated, 0 = no growth, -100 = all killed)
The subject of test [1] is HCT-15 colon. To be noted: 10 µM unless noted.
Test [2] concerns HT29 colon. To be noted: 10 µM unless noted.
In test [3] the test system is SNB-75 CNS. The settings on record: 10 µM unless noted.
The subject of test [4] is SNB-19 CNS. The settings on record: 10 µM unless noted.
Test [5] concerns U251 CNS. The settings on record: 10 µM unless noted.
Test [6] has as its system PC-3 prostate. The settings on record: 10 µM unless noted.
Test [7] deals with SK-MEL-5 melanoma. The settings on record: 10 µM unless noted.
Test [8] deals with UACC-62 melanoma. The settings on record: 10 µM unless noted.
Test [9] concerns LOX IMVI melanoma. To be noted: 10 µM unless noted.
Test [10] concerns SK-MEL-28 melanoma. To be noted: 10 µM unless noted.
The subject of test [11] is EKVX NSCLC. To be noted: 10 µM.
For test [12], the system named is UO-31 renal. To be noted: 10 µM unless noted.
Test [13] has as its system ACHN renal. The settings on record: 10 µM unless noted.
The test system of test [14] is CAKI-1 renal. The settings on record: 10 µM unless noted.
The subject of test [15] is A498 renal. To be noted: 10 µM unless noted.
Test [16] concerns CCRF-CEM leukemia. To be noted: 10 µM.
Test [17] deals with MOLT-4 leukemia. The settings on record: 10 µM unless noted.
Test [18] deals with SN12C renal. To be noted: 10 µM unless noted.
Test [19] deals with TK-10 renal. The settings on record: 10 µM unless noted.
Test [20] deals with SK-MEL-2 melanoma. The settings on record: 10 µM unless noted.

About 83,000 compounds went through this panel and 20% of them were active in at least one assay; those are over-represented in the sample as a whole.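 Cells were grown in 96-well plates and exposed to the test compound at a single concentration for 48 hours; results are reported as percent growth, with values below 10 considered active.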 Unmarked numbers belong to inactive results. Active and inactive are the calls of the source.

For `O=C(Nc1ccc(-n2cc(-c3ccncc3)c(-c3ccc(Cl)c(O)c3)n2)cc1)Nc1cc(C(F)(F)F)cc(C(F)(F)F)c1`, the growth in test [1] is 15.6%; in test [2] it was 0.312% (active); in test [3] it was -0.49% (active); in test [4] it was 27.1%; in test [5], 15.8%; in test [6] it was 4.61% (active). Further, the growth is -24.4% (active) in test [7]; 5.53% (active) in test [8]; 19.8% in test [9]; 16.1% in [10]; 15.9% in [11]; 35.3% in test [12]. For the same molecule, the growth was 12% in test [13]; 8.54% (active) in test [14]; 17.7% in [15]; 2.13% (active) in test [16]; 9.3% (active) in [17].
In the case of `C=CCNCCC#N`, the growth was 99.9% in [1]; 105% in test [2]; 79.1% in test [3]; 102% in test [4]; 107% in test [5]; 98.5% in test [6]. Moreover, the growth in test [7] is 99.1%; in [8], 109%; in test [9] it was 59.5%; in test [10], 106%; in test [18] it was 109%; in [12], 102%. Moreover, the growth is 110% in test [19]; 105% in [13]; 113% in test [14]; 120% in test [15]; 107% in test [17].
Take `C/C=C/C/C=C/[C@H](C)C[C@H](O)[C@@H]1C[C@@H]2O[C@H]2/C=C/[C@@H]2OC(C)(C)O[C@H]2/C=C/C[C@H](C)CC(=O)O1`: the growth in [1] is 19.7%; in test [2], 28.1%; in [3] it was 36.3%; in test [4] it was 62.2%; in [5] it was 30%; in test [6] it was 57.8%. Further, the growth was 31% in [7]; 8.91% (active) in test [8]; 44.3% in [9]; 59.3% in [10]; 67.2% in test [11]; 38.2% in test [18]. Moreover, the growth is 5.37% (active) in test [12]; 18.8% in test [19]; 38.4% in test [13]; 19.2% in test [14]; 96.5% in [15]; 24.7% in test [16]. Moreover, the growth in [17] is 34.6%.
`O=C1OC(c2ccc(-c3ccccc3)cc2)=C/C1=C/c1c2ccccc2cc2ccccc12`: the growth is 74.8% in test [1]; 103% in test [2]; 78.7% in [3]; 94.1% in test [4]; 98% in test [5]; 98.5% in test [6]. Moreover, the growth in test [7] was 104%; in [8] it was 99.3%; in [9] it was 95.8%; in test [10], 87.7%; in test [11], 65.5%; in [18] it was 101%. Moreover, the growth is 92.8% in test [12]; 77.9% in test [19]; 97.6% in test [13]; 83.7% in test [15]; 69.9% in test [16]; 72.6% in test [17].
`CC(C)(CNC1CCCCC1)OC(=O)c1ccccc1`: the growth was 97.7% in test [1]; 95.5% in test [2]; 105% in test [3]; 103% in test [4]; 100% in test [5]; 91.6% in [6]. In addition, the growth in test [7] was 97.7%; in test [8], 106%; in test [9], 96.7%; in test [10] it was 114%; in [20] it was 116%; in test [12], 77.2%. The growth in test [19] is 104%; in test [13], 108%; in test [14], 102%; in [15] it was 103%; in test [17], 93.8%.
On to `CC(C)(C)c1ccc(OCCOC(=O)CBr)cc1`, for which the growth is 97.9% in test [1]; 104% in [2]; 84.6% in [3]; 104% in test [4]; 103% in [5]; 110% in test [6]. Also, the growth in [7] is 97%; in test [8] it was 93.6%; in [9], 97.8%; in [10], 107%; in test [11] it was 126%; in [18], 116%. Moreover, the growth in test [12] was 92.9%; in test [19] it was 109%; in [13], 85.9%; in [14], 107%; in test [15], 107%; in test [16], 56.2%. Moreover, the growth in test [17] was 63%.
For the molecule `CCCCS(=O)(=O)c1cc(Nc2ccc(O)c3c2C(=O)c2ccccc2C3=O)ccc1C`, the growth in [1] is 66.8%; in test [2], 51.5%; in [3] it was 106%; in [4] it was 66.7%; in test [5], 80.7%; in [6] it was 80.7%. Further, the growth in test [7] is -13.5% (active); in test [8], 32.8%; in test [9], 51.5%; in test [10], 71.5%; in test [20], 92.5%; in test [18], 71.5%. In addition, the growth in [12] was 54.8%; in test [19] it was 116%; in [13] it was 92.2%; in [15], 126%; in [16], 59.7%; in [17] it was 61.2%.
For `CCCCCCCCCCCCCCCCCCOP(=O)(O)O`, the growth in test [1] is 107%; in test [2], 106%; in test [3], 97%; in test [4] it was 101%; in [5], 101%; in [6], 92.5%. The growth is 99.2% in [7]; 91.5% in [8]; 99.3% in [9]; 111% in test [10]; 124% in test [20]; 94.1% in test [18]. Also, the growth in test [12] is 86.8%; in test [19] it was 107%; in test [13], 100%; in test [15], 110%; in test [17] it was 111%.

The record behind these values is PubChem BioAssay (NCI).
